Laboratory results reported in the supplement of paper PMC11732987, “Enantioselective OTUD7B fragment discovery through chemoproteomics screening and high-throughput optimisation” (Communications Chemistry, 2025).

What was measured:
Experiment in all cases: log2 ratio of Biotin-Ahx-Ub-VS probe labelling (fragment/DMSO); higher = less target engagement (more negative = stronger competition), active = hit call of the paper (q ≤ 0.05, log2 ratio ≤ -1)
Conditions in all cases: compound concentration: 200 uM; treatment time: 3 h
USP9X = USP9X (UniProt Q93008)
Procedure, shortened: (§1)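 HEK293T lysate (495 µg per sample, in Tris/CHAPS/IGEPAL buffer with protease inhibitors) was treated in triplicate with fragment at 200 µM or with DMSO for 3 h. It was then treated with Biotin-Ahx-Ub-VS (0.5 µM final) for 1 h. Labelled DUBs were NeutrAvidin-enriched, digested with LysC and trypsin, and run by diaPASEF LC-MS/MS. Spectronaut label-free quantities were global-median-normalised. Values are average log2 ratios fragment/DMSO by unpaired t-test, using proteins with ≥2 unique peptides.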

UniProt O00487 = molecular target: UniProt O00487
Procedure, shortened: as §1

UniProt O00507 = molecular target: UniProt O00507
Procedure, shortened: as §1

UniProt P51784 = molecular target: UniProt P51784
Procedure, shortened: as §1

UniProt Q5T2D3 = molecular target: T1, UniProt Q5T2D3
T1 sequence (whole entry): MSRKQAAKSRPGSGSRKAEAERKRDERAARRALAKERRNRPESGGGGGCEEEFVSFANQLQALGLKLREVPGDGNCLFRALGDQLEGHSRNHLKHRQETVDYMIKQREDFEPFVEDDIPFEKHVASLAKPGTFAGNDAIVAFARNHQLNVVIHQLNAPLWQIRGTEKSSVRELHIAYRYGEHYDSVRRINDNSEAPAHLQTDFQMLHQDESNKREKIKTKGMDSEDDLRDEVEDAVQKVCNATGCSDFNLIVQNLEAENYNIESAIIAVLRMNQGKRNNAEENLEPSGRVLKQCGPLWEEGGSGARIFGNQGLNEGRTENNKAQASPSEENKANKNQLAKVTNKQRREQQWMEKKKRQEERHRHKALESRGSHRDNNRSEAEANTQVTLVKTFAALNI
Procedure, shortened: as §1

UniProt Q8TE49 = molecular target: T2, UniProt Q8TE49
T2 sequence (whole entry): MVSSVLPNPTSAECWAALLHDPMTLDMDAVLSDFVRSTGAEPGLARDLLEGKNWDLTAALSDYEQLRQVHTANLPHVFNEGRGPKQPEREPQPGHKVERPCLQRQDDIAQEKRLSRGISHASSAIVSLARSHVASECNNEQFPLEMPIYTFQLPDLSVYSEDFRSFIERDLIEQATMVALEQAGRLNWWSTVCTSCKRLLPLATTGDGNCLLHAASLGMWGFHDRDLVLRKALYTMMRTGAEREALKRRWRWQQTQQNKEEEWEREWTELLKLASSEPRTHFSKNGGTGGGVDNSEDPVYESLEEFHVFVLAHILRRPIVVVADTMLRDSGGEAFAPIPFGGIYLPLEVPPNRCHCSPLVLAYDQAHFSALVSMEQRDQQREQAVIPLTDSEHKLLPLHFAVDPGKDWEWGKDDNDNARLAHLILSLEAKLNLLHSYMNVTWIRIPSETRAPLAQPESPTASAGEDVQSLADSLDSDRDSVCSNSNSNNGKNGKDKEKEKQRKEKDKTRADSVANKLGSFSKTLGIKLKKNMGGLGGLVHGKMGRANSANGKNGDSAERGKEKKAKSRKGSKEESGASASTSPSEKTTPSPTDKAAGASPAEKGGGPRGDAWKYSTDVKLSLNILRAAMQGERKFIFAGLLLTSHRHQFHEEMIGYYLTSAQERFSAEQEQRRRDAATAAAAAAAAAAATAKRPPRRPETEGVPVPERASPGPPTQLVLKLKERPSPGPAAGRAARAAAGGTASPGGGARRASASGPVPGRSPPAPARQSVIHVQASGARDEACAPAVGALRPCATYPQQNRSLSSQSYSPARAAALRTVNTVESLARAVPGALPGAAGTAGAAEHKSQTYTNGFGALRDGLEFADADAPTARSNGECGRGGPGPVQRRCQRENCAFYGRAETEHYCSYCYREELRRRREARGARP
Procedure, shortened: as §1

UniProt Q9P2H5 = molecular target: T3, UniProt Q9P2H5
T3 sequence (whole entry): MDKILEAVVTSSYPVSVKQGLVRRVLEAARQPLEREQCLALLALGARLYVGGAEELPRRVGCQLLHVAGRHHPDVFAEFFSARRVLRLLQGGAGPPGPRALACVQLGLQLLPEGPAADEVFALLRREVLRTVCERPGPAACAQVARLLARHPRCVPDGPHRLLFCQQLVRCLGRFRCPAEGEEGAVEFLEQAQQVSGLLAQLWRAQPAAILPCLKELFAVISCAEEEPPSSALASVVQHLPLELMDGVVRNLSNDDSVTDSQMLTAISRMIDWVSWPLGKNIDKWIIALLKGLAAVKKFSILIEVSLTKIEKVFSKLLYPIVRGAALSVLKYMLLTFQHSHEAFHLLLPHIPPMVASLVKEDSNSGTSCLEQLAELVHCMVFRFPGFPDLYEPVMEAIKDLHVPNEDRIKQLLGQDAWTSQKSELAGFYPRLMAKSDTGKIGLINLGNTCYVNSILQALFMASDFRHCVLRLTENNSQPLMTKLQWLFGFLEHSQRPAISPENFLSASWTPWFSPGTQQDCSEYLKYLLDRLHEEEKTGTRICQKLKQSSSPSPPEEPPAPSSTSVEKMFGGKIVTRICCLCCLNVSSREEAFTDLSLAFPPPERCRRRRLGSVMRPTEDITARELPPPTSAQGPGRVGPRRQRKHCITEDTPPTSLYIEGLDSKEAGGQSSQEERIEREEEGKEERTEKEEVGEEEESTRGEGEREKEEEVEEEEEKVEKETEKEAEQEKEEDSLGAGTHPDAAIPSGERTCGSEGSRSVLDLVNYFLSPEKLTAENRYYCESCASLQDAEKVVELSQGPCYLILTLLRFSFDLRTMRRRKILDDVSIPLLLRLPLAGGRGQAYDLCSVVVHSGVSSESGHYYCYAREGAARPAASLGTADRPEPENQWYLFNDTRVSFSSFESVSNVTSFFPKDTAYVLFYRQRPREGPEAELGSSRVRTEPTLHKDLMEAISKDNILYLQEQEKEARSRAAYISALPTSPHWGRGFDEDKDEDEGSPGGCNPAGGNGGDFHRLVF
Procedure, shortened: as §1

UniProt Q9UGI0 = molecular target: T4, UniProt Q9UGI0
T4 sequence (whole entry): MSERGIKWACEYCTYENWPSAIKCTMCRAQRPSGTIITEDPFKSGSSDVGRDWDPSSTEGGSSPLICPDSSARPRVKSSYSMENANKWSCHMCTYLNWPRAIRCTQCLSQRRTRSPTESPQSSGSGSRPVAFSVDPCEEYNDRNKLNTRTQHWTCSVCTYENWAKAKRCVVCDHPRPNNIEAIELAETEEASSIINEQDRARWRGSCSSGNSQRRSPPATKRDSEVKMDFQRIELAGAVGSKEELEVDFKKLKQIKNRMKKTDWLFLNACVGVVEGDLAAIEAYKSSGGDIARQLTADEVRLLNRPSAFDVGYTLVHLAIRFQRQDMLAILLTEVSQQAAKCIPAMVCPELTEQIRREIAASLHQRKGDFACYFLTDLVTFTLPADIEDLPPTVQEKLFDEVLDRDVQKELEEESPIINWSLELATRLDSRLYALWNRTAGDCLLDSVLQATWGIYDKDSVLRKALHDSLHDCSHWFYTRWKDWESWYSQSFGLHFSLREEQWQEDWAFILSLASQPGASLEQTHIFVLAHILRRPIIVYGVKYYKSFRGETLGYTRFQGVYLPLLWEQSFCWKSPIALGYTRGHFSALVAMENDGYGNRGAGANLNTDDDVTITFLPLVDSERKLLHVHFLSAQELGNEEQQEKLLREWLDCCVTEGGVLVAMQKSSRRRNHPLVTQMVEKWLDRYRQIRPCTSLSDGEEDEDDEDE
Procedure, shortened: as §1

YOD1 = molecular target: T5, YOD1 (UniProt Q5VVQ6)
T5 sequence (whole entry): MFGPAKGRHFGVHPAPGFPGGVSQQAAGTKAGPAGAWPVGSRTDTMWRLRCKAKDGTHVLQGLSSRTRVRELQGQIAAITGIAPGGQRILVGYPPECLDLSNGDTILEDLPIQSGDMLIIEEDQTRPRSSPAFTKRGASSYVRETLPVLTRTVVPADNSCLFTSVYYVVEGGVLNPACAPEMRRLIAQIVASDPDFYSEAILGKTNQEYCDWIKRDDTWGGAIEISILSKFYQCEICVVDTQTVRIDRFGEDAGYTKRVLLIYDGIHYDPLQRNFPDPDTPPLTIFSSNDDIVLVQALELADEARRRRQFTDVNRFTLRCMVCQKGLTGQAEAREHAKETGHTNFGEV
Procedure, shortened: as §1

Measured: log2 ratio of Biotin-Ahx-Ub-VS probe labelling

Chain of UniProt P51784 (P51784 whole entry): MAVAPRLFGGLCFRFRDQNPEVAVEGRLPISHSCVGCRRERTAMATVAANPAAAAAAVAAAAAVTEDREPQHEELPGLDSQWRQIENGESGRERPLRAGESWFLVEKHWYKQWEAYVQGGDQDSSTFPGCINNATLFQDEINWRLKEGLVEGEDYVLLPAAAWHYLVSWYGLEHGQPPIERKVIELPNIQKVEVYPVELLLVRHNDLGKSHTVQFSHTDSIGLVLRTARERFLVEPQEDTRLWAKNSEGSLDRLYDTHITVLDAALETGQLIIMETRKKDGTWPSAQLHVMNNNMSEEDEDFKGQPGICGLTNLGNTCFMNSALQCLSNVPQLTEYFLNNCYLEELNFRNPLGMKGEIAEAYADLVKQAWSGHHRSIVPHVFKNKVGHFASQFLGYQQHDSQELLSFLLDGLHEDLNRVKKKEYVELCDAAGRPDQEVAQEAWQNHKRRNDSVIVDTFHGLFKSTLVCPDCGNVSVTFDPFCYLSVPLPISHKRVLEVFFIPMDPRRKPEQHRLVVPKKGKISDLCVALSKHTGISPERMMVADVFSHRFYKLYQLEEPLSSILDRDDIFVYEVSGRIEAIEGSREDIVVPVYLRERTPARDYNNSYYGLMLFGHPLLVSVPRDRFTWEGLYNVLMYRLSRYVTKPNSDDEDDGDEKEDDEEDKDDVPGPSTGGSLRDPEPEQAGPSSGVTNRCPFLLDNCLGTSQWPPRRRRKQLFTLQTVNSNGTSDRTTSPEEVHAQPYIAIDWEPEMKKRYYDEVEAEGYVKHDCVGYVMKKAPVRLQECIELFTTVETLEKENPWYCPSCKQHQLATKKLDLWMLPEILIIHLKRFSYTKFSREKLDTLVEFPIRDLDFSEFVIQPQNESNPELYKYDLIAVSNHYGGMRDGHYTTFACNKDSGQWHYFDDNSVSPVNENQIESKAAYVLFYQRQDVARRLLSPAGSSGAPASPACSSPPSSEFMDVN
Chain of USP9X (Q93008 whole entry, the tested form may be a part): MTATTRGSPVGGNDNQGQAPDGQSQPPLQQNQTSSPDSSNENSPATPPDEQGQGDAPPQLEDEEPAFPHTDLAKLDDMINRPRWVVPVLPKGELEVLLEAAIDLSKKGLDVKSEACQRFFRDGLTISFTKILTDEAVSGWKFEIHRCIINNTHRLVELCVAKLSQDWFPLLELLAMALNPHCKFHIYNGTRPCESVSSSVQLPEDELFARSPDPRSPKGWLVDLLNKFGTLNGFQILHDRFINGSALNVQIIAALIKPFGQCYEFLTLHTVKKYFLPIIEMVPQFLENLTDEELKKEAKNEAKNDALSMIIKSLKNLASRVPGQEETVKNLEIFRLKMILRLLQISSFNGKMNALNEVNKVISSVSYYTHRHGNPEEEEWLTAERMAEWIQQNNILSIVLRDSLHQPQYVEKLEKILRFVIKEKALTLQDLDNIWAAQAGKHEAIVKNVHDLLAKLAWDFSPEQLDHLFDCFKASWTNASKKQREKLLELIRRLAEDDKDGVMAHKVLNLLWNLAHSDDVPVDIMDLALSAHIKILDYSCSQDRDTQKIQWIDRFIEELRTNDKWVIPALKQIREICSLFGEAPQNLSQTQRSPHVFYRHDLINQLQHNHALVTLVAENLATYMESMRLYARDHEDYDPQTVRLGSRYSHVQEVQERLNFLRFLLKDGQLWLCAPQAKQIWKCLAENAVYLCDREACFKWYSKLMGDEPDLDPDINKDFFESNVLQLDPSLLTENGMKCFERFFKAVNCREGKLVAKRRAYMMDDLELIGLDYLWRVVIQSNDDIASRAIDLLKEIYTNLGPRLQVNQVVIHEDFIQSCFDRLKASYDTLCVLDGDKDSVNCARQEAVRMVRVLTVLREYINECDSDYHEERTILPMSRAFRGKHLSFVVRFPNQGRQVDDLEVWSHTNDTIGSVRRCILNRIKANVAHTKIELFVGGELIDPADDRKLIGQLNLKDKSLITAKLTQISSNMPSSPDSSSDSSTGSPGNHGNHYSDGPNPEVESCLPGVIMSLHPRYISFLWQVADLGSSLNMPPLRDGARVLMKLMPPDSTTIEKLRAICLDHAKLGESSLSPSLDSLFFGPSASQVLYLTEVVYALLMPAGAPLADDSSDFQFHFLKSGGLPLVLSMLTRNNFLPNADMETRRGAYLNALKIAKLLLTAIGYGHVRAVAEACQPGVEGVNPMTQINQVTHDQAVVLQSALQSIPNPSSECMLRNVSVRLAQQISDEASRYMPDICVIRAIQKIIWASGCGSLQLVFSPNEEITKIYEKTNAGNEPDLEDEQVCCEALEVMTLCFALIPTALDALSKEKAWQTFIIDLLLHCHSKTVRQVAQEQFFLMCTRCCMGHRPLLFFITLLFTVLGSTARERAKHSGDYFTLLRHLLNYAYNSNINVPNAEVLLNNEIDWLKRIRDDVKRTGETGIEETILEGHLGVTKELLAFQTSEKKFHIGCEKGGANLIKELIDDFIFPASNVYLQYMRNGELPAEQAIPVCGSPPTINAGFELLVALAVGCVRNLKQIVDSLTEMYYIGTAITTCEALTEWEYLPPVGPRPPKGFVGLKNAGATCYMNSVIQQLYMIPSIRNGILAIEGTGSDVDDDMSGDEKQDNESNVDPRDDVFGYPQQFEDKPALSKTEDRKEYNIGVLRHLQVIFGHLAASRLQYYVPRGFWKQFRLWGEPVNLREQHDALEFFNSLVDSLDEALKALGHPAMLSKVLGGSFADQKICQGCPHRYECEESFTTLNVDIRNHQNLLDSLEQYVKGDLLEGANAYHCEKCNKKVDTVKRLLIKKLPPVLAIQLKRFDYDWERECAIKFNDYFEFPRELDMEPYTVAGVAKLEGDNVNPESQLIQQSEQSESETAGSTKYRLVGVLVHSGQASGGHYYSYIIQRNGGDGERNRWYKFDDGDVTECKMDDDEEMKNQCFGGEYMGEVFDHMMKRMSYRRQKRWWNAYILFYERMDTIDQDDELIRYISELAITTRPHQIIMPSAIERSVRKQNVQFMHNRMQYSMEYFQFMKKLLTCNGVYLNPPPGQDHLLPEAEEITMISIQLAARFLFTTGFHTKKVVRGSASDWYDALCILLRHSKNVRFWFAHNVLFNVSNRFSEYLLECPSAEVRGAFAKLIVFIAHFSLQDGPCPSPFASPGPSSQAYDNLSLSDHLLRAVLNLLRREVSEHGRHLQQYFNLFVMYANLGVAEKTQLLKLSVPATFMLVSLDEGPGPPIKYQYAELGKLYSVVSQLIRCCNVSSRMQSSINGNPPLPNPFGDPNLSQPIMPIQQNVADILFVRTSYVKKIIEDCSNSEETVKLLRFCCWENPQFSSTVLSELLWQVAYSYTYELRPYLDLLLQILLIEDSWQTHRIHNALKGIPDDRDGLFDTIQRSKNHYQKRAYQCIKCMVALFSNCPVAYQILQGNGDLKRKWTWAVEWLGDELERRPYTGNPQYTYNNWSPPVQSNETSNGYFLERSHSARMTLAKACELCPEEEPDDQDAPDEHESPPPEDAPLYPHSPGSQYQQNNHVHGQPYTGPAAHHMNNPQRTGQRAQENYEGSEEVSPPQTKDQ
Chain of UniProt O00487 (O00487 whole entry): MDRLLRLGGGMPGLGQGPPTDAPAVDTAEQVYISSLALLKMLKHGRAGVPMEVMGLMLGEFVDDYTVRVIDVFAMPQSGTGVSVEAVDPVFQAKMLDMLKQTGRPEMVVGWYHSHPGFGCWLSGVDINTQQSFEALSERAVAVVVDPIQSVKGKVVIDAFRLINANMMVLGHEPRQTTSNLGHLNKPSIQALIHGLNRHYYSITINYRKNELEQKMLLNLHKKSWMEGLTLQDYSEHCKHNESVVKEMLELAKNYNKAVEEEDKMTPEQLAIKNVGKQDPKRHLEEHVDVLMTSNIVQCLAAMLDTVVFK

Cc1cccc2nc(CCNC(=O)CCl)cn12.Cl
inactive: USP9X -0.455 | UniProt O00487 -0.163 | UniProt O00507 -0.595 | UniProt P51784 -0.113 | UniProt Q5T2D3 -0.351 | UniProt Q8TE49 -0.764 | UniProt Q9P2H5 -0.327 | UniProt Q9UGI0 -0.846 | YOD1 -0.336
